Legend:
Assay in all cases: DAPPL (digital affinity profiling via proximity ligation, sequencing); 10 mM Tris-HCl pH 7.5, 50 mM NaCl, 1 mM DTT, 4% glycerol, room temperature, 30 min; GST-TFs on glutathione beads, 16-mer random dsDNA library, 0.1% formaldehyde crosslink after washing; high values mean tight binding
FEV = target: T1, FEV (Homo sapiens, UniProt Q99581 1-238); conditions: protein: recombinant; tags: N-terminal GST; dsDNA, one strand shown
T1 sequence: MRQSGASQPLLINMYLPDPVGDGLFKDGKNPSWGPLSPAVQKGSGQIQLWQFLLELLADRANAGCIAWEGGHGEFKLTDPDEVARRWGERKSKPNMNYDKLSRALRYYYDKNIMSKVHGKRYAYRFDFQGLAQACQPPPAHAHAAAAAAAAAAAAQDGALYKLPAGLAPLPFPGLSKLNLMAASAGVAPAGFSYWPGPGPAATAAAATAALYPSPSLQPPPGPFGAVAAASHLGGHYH
Method in brief: (§1)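 GST fusions of human transcription factors were expressed in yeast and captured with glutathione beads. Once given DNA barcodes and pooled alongside a tag-only sample, they were incubated for 30 min at room temperature with 200 nmole of a random double-stranded 16-mer DNA library in Tris/NaCl/DTT/glycerol buffer, then washed, crosslinked (0.1% formaldehyde), proximity-ligated, PCR-amplified and sequenced on an Illumina NextSeq500. The binding signal of each hexamer is its read frequency for a factor divided by its frequency for the tag-only sample.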

ETV5 = ETV5 (Homo sapiens, UniProt P41161 1-510); conditions: protein: recombinant; tags: N-terminal GST; dsDNA, one strand shown
ETV5, sequence (P41161 whole entry): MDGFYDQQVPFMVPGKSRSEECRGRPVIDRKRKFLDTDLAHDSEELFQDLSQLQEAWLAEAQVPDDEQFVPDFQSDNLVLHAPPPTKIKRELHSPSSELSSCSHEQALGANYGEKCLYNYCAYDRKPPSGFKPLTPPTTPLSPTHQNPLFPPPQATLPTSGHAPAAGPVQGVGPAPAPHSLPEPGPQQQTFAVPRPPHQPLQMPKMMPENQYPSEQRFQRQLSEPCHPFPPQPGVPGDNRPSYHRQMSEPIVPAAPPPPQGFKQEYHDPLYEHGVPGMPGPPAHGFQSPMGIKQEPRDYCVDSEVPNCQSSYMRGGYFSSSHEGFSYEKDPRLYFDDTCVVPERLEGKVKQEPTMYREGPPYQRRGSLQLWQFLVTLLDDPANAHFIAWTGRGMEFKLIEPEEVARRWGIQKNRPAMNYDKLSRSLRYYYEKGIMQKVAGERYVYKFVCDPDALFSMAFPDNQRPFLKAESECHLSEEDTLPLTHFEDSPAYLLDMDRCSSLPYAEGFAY
Method in brief: as §1

HSF1 = HSF1 (Homo sapiens, UniProt Q00613 1-529); conditions: protein: recombinant; tags: N-terminal GST; chain copies: 3; dsDNA, one strand shown
HSF1, sequence (Q00613 whole entry): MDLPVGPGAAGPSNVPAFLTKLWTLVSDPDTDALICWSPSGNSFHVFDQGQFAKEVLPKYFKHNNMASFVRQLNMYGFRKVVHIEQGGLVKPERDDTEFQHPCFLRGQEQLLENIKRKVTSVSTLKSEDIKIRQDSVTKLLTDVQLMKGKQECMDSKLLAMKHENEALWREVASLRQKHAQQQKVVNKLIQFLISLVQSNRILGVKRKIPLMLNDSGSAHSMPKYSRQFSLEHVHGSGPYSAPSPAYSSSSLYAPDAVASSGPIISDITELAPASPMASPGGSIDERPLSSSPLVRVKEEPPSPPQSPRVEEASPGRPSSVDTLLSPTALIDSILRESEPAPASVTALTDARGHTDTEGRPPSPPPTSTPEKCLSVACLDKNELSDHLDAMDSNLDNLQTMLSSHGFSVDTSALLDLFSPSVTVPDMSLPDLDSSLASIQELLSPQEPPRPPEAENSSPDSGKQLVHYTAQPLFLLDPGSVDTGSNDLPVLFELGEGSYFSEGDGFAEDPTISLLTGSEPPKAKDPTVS
Method in brief: as §1

SPIC = target: T2, SPIC (Homo sapiens, UniProt Q8N5J4 1-248); conditions: protein: recombinant; tags: N-terminal GST; dsDNA, one strand shown
T2 sequence: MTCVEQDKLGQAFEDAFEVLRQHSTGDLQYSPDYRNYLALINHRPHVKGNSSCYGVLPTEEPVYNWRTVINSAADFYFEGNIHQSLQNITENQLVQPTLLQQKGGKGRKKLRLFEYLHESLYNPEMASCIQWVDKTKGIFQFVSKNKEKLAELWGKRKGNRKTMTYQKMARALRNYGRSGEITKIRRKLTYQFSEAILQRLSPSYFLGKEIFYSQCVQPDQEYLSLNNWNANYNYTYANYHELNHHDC
Method in brief: as §1

ELF4 = ELF4 (Homo sapiens, UniProt Q99607 1-663); conditions: protein: recombinant; tags: N-terminal GST; dsDNA, one strand shown
ELF4, sequence (Q99607 whole entry): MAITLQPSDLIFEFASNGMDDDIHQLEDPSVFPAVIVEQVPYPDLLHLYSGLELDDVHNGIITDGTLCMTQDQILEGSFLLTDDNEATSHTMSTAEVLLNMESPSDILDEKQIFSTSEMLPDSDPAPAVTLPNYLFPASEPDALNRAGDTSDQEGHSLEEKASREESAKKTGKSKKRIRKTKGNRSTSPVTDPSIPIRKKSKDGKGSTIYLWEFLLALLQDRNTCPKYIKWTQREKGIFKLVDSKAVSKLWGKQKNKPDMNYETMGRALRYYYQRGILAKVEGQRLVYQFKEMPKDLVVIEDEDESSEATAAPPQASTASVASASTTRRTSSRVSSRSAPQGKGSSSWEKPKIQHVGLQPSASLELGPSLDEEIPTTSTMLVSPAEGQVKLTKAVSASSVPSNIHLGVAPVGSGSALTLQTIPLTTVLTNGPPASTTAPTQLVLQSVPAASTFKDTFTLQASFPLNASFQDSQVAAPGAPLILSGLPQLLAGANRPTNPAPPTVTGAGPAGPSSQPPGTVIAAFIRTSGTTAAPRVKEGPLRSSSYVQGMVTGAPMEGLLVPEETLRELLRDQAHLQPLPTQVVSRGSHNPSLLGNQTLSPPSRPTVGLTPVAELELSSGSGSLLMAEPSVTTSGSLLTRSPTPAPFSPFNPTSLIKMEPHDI
Method in brief: as §1

ELK4 = target: T3, ELK4 (Homo sapiens, UniProt P28324-2 1-405); conditions: protein: recombinant; tags: N-terminal GST; dsDNA, one strand shown
T3 sequence: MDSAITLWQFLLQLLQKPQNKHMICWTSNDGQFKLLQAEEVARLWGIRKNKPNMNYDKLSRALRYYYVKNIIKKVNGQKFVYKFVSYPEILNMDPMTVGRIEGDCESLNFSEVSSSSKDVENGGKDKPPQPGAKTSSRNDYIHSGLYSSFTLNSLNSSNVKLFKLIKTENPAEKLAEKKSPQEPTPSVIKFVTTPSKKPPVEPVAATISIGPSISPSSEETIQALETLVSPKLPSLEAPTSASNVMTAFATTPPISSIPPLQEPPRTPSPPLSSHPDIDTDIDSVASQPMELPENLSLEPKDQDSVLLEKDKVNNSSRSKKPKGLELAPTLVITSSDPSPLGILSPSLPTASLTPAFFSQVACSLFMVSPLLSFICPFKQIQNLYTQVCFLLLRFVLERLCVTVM
Method in brief: as §1

ETV2 = target: T4, ETV2 (Homo sapiens, UniProt O00321 1-342); conditions: protein: recombinant; tags: N-terminal GST; dsDNA, one strand shown
T4 sequence: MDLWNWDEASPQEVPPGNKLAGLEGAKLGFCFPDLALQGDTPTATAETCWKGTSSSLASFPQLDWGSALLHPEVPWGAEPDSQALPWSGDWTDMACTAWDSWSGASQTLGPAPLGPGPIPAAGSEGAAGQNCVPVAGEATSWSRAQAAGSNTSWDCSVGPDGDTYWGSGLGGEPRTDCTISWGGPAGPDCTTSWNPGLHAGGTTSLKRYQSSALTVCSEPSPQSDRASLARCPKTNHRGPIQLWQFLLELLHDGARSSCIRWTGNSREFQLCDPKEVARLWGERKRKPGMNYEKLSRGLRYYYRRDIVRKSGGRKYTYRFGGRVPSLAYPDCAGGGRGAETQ
Method in brief: as §1

ELF3 = target: T5, ELF3 (Homo sapiens, UniProt P78545 1-371); conditions: protein: recombinant; tags: N-terminal GST; dsDNA, one strand shown
T5 sequence: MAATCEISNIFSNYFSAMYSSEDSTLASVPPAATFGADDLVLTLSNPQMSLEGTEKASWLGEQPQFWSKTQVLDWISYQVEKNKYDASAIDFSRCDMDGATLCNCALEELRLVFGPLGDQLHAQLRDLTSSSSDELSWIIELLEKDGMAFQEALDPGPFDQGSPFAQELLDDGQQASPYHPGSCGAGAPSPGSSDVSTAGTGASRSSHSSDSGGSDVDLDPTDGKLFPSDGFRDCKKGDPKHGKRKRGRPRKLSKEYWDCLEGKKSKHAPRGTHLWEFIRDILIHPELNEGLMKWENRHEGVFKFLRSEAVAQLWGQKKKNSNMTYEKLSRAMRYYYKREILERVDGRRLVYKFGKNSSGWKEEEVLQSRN
Method in brief: as §1

CRX = CRX (Homo sapiens, UniProt O43186 1-299); conditions: protein: recombinant; tags: N-terminal GST; dsDNA, one strand shown
CRX, sequence (O43186 whole entry): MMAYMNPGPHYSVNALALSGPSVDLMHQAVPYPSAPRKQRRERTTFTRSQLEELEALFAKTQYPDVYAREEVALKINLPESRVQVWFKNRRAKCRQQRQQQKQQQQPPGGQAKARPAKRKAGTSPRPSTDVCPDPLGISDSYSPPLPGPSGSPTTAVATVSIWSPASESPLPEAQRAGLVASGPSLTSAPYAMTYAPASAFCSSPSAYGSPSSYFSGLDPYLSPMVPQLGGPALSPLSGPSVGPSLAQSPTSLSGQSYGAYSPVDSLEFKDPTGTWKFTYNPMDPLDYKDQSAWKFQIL
Method in brief: as §1

ETV1 = ETV1 (Homo sapiens, UniProt P50549 1-477); conditions: protein: recombinant; tags: N-terminal GST; dsDNA, one strand shown
ETV1, sequence (P50549 whole entry): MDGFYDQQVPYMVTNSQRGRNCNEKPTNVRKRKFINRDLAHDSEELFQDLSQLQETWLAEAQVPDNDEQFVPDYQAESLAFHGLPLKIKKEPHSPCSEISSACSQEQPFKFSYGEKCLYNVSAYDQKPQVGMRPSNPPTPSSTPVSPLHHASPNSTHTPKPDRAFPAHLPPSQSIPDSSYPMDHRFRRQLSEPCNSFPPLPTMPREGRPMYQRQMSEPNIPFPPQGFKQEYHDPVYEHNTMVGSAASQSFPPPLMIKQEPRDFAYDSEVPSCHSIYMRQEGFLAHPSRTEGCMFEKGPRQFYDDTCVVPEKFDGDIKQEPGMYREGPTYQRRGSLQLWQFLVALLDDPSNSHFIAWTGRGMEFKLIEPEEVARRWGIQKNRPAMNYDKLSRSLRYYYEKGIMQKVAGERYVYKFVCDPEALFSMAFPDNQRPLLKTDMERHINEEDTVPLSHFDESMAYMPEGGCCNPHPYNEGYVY
Method in brief: as §1

ERF = target: T6, ERF (Homo sapiens, UniProt P50548 1-548); conditions: protein: recombinant; tags: N-terminal GST; dsDNA, one strand shown
T6 sequence: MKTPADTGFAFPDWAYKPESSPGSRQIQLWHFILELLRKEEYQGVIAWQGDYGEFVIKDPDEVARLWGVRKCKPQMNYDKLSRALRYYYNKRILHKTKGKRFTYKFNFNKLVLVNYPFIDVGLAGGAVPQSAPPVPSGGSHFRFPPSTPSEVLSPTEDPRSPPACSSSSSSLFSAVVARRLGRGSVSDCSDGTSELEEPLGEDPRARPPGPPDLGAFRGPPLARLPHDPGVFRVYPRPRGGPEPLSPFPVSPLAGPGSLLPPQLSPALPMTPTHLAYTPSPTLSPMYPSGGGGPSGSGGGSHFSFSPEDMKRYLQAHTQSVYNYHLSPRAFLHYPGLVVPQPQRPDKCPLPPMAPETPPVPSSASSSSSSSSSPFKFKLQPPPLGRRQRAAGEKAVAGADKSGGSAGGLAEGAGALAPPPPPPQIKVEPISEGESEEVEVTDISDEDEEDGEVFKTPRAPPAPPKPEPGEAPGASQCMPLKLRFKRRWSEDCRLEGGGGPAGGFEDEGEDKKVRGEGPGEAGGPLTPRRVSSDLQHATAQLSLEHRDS
Method in brief: as §1

ETV3L = target: T7, ETV3L (Homo sapiens, UniProt Q6ZN32 1-361); conditions: protein: recombinant; tags: N-terminal GST; dsDNA, one strand shown
T7 sequence: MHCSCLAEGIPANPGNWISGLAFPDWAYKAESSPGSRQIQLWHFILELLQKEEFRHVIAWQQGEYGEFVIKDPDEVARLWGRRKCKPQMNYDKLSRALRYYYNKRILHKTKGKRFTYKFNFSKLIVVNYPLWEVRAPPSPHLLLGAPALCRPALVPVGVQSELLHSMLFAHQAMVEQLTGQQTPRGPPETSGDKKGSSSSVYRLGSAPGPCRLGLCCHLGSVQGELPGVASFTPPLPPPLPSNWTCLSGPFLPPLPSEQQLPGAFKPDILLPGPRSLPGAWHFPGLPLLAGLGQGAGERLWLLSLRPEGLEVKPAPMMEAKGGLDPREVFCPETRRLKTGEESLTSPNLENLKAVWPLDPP
Method in brief: as §1

ETS2 = target: T8, ETS2 (Homo sapiens, UniProt P15036 1-469); conditions: protein: recombinant; tags: N-terminal GST; dsDNA, one strand shown
T8 sequence: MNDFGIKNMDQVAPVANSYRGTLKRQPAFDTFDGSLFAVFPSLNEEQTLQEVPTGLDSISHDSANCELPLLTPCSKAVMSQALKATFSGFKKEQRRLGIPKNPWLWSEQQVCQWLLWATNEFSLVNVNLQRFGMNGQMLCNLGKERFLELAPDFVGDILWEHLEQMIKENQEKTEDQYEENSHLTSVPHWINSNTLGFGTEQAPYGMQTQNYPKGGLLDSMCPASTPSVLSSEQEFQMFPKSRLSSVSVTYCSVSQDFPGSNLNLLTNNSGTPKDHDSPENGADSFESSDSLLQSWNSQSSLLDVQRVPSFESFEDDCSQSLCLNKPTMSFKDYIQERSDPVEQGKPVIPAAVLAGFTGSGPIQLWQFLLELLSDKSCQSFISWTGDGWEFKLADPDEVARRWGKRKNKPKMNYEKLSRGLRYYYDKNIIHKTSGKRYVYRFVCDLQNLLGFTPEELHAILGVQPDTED
Method in brief: as §1

SPDEF = target: T9, SPDEF (Homo sapiens, UniProt O95238 1-335); conditions: protein: recombinant; tags: N-terminal GST; dsDNA, one strand shown
T9 sequence: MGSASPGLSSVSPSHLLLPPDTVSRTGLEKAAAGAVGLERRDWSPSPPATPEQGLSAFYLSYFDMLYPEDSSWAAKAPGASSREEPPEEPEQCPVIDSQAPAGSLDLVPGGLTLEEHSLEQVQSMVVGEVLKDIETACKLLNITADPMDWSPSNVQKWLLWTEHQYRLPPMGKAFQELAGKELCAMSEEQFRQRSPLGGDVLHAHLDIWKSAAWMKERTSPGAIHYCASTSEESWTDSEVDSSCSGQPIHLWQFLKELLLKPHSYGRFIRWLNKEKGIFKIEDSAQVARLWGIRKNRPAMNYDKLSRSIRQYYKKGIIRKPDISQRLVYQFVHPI
Method in brief: as §1

ETV7 = target: T10, ETV7 (Homo sapiens, UniProt Q9Y603 1-341); conditions: protein: recombinant; tags: N-terminal GST; dsDNA, one strand shown
T10 sequence: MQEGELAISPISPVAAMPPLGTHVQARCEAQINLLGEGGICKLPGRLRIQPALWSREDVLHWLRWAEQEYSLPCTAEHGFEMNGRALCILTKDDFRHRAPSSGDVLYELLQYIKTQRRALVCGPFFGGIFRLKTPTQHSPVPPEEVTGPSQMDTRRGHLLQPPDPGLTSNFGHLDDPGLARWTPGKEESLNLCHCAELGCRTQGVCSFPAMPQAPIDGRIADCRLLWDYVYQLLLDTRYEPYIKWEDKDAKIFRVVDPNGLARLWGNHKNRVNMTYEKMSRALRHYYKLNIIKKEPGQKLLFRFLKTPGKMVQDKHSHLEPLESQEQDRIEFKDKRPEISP
Method in brief: as §1

ELF5 = target: T11, ELF5 (Homo sapiens, UniProt Q9UKW6-2 1-255); conditions: protein: recombinant; tags: N-terminal GST; dsDNA, one strand shown
T11 sequence: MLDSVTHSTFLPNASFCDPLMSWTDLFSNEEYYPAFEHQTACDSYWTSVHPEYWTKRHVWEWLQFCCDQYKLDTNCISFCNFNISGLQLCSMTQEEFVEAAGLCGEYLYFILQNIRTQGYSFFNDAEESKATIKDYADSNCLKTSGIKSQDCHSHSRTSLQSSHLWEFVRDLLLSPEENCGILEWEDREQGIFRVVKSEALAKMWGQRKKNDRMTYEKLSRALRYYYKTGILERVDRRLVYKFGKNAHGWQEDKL
Method in brief: as §1

ETV3 = target: T12, ETV3 (Homo sapiens, UniProt P41162-2 1-143); conditions: protein: recombinant; tags: N-terminal GST; dsDNA, one strand shown
T12 sequence: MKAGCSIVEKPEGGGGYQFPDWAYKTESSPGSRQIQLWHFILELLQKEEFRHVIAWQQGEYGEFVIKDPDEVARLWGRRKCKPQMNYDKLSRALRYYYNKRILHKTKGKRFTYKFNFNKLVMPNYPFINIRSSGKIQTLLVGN
Method in brief: as §1

ETV6 = ETV6 (Homo sapiens, UniProt P41212 1-452); conditions: protein: recombinant; tags: N-terminal GST; dsDNA, one strand shown
ETV6, sequence (P41212 whole entry): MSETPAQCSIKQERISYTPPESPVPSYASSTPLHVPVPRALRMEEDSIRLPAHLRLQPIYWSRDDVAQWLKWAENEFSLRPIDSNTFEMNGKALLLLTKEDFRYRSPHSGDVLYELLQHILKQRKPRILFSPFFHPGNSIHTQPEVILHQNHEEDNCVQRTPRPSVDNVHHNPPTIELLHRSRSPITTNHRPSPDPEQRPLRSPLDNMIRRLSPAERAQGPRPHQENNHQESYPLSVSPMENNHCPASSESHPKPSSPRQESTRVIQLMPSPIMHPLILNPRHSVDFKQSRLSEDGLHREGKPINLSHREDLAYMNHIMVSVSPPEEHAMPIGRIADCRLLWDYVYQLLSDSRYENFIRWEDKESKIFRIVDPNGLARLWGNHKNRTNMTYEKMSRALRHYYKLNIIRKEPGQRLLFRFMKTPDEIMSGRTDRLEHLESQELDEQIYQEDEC
Method in brief: as §1

Sequence: TCCGCT
- binding signal (FEV): 2.51 fold enrichment (6-mer frequency, TF over GST control)
- binding signal (ETV5): 2.37 fold enrichment (6-mer frequency, TF over GST control)
- binding signal (HSF1): 1.51 fold enrichment (6-mer frequency, TF over GST control)
- binding signal (SPIC): 2.63 fold enrichment (6-mer frequency, TF over GST control)
- binding signal (ELF4): 2.13 fold enrichment (6-mer frequency, TF over GST control)
- binding signal (ELK4): 2.01 fold enrichment (6-mer frequency, TF over GST control)
- binding signal (ETV2): 2.27 fold enrichment (6-mer frequency, TF over GST control)
- binding signal (ELF3): 2.15 fold enrichment (6-mer frequency, TF over GST control)
- binding signal (CRX): 1.84 fold enrichment (6-mer frequency, TF over GST control)
- binding signal (ETV1): 2.44 fold enrichment (6-mer frequency, TF over GST control)
- binding signal (ERF): 2.12 fold enrichment (6-mer frequency, TF over GST control)
- binding signal (ETV3L): 2.23 fold enrichment (6-mer frequency, TF over GST control)
- binding signal (ETS2): 2.32 fold enrichment (6-mer frequency, TF over GST control)
- binding signal (SPDEF): 2.51 fold enrichment (6-mer frequency, TF over GST control)
- binding signal (ETV7): 2.07 fold enrichment (6-mer frequency, TF over GST control)
- binding signal (ELF5): 2.58 fold enrichment (6-mer frequency, TF over GST control)
- binding signal (ETV3): 2.44 fold enrichment (6-mer frequency, TF over GST control)
- binding signal (ETV6): 2.44 fold enrichment (6-mer frequency, TF over GST control)

Reference: paper PMC7862700, “An all-to-all approach to the identification of sequence-specific readers for epigenetic DNA modifications on cytosine”
